Source: PubChem
This is a sample that favours compounds with a hit; in the whole collection about 18% have one here.
GCN5L2 inh = blocks human GCN5L2 histone acetyltransferase; hit rate 0.21% among 390,000; GCN5L2 HAT assay, ThioGlo1 CoA-SH fluorescence; AID 504327; Potency, µM (series often up to 58.9 µM), for inactives: at the top dose activity change, negative = inhibition, usual class: inhibitors; Q92830
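Preincubate 20nM GCN5L2 with compound 15 min, RT → add 50uM ThioGlo1 + 75uM H3(1-25) + 70uM acetyl-CoA → read fluorescence 0 and 20 min. Primary qHTS; fluorescent artifacts likely.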
TDP1 inh = blocks human tyrosyl-DNA phosphodiesterase 1. Q9NUW8. recombinant TDP1, AlphaScreen DNA substrate cleavage. Potency, µM (titrated, usually from 130 µM), for the others: at the top dose activity change, negative = inhibition, hits mostly inhibitors. hit rate 0.28% among 350,000; note: nearly all actives have a fitted effect of over 40% in size
Target sequence (Q9NUW8 whole entry, looked up): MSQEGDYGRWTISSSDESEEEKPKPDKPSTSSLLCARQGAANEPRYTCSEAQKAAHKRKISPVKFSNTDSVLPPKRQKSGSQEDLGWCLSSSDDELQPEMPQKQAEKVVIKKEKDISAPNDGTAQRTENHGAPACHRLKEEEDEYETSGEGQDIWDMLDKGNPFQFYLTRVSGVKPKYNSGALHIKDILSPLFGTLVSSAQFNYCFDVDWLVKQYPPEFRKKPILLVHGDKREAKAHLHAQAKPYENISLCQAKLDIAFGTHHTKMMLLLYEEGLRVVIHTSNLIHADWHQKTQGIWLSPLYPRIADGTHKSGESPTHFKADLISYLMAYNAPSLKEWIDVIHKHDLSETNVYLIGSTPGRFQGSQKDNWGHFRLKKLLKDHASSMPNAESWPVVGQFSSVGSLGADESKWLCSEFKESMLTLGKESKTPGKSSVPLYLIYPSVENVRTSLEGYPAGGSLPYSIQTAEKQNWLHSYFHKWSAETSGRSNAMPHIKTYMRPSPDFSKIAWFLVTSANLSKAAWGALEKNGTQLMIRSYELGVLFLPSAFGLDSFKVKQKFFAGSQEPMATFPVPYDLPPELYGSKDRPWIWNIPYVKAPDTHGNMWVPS
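Recombinant human Tdp1 (E. coli-expressed, 1 nM final) preincubated with compounds 15 min at room temperature, then 5'-biotin/3'-phosphotyrosine-FITC DNA substrate (15 nM final) added for 5 min. AlphaScreen beads (10 ug/ml final) added 10 min; cleavage lowers signal.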
DT40 TDP1 no CPT = qHTS for Inhibitors of human tyrosyl-DNA phosphodiesterase 1 (TDP1): qHTS in cells in absence of CPT | DT40 Tdp1-/- hTDP1 cells, no CPT, ATP luminescence, 48 h | Potency, µM (top dose mostly 46.2 µM), inactives show at the top dose activity change, negative = growth inhibition, hits mostly inhibitors | hit rate 15% among 420,000 | AID 686978, 2013; note: nearly all actives have a fitted effect of over 55% in size
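Chicken DT40 Tdp1-/- cells complemented with human TDP1, screened without camptothecin (DMSO vehicle only), 400 cells/well. Compounds pin-transferred, cells incubated at 37 °C for at least 48 hr. Growth read as ATP-dependent luminescence (CellTiter-Glo, 30 min at RT).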
VDR inhibitor = inhibitors of human vitamin D receptor. hit rate 0.93% among 400,000. Potency, µM, without a hit: max response, negative = inhibition, actives largely listed as inhibitors. AID 504847. VDR-SRC2-3 peptide fluorescence polarization, 2 h. P11473
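Compounds are added to VDR with labelled SRC2-3 coactivator peptide and held 2 h at room temperature. Inhibition of the VDR–peptide interaction is then read as a change in fluorescence polarization.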
DT40 TDP1 CPT = growth inhibition of DT40 Tdp1-/-;hTDP1 cells with camptothecin (screen for TDP1 inhibitors); hit rate 12% among 420,000; Potency, µM (top dose mostly 46.2 µM), for the others: at the highest dose activity change, negative = growth inhibition, hits mostly inhibitors; AID 686979; chicken DT40 Tdp1-/-;hTDP1 cells + 20 nM CPT, ATP luminescence, 48 h; note: nearly all actives have a fitted effect of over 55% in size
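Chicken DT40 Tdp1-/- cells stably complemented with human TDP1 were seeded at 400 cells/well in medium containing 20 nM camptothecin, exposed to pin-transferred compounds, and grown at 37 °C for at least 48 hr. Viability was read as ATP luminescence.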
PLK1 PBD inh = blocks phosphopeptide binding to human PLK1 polo-box domain | Plk1 PBD binding of FITC phosphopeptide, fluorescence polarization | Potency, µM, without a hit: max response, negative = inhibition, hits mostly inhibitors | hit rate 2.8% among 360,000 | AID 720504; note: series mostly up to about 57 µM; nearly all actives have a fitted effect of over 65% in size
* hit, by the source's call; ? = inconclusive; / = no result shown; [ ] = remark or other dose. Calls come from the whole dose curve; as a rule, active = well fitted curve in the direction sought with a large enough effect; inconclusive = small, poorly fitted or top-dose-only effect, or another doubt; inactive = no such curve, though single readings can be large; an effect the other way counts as inactive or inconclusive. % is set by controls: 0 for no effect and ±100 for the full control effect; potency is the fitted concentration of half-maximal effect.

SMILES	GCN5L2 inh	TDP1 inh	DT40 TDP1 no CPT	VDR inhibitor	DT40 TDP1 CPT	PLK1 PBD inh
Cn1cnc(S(=O)(=O)N2CCCCC2c2cc(C(=O)Nc3cccc4c3CCCC4)no2)c1 (configuration not stated)	/	/	13µM*	/	20.6µM*	-13.9%
COc1cc(NC(=O)Cn2c(=O)ccc3cc(S(=O)(=O)N4CCCC4)ccc32)cc(OC)c1	-16.5%	1.1%	14.6µM*	7.7%	?	/
CCN(Cc1ccccc1)C(=O)CCS(=O)(=O)c1cc(Br)cc2c1N(C(=O)C1CC1)CC2	-13.6%	-10.6%[12.3 µM]	?	-16.6%	?	/
COc1ccc(-c2sc3cc4c(cc3c2C#CC2(N)CCCCC2)OCO4)cc1	-2.8%	0.2%	11.6µM*	7.7%	8.2µM*	-9.1%
CCOC(=O)c1[nH]c2c(c1C)C(=O)CC(c1ccc(OC)c(OC)c1)C2 (configuration not stated)	-0.5%	-6.6%	-33.9%	-0.3%	2.4%	0.4%
CC[C@]1(C(=O)OC)[C@H]2C(=O)N(C)C(=O)[C@H]2[C@H]2CN=C(SCC3CC3)N21	2.4%	-0.7%[56.1 µM]	5.8%	17.1%	4.0%	-19.1%
O=C(Nc1ccc(F)cc1)OCCN1CCN(Cc2ccccc2)CCC1=O	-14.8%[88.6 µM]	5.1%	?	-13.4%	?	2.8%
CCN1CCN(C(=O)C2COc3ccccc3O2)CC1 (configuration not stated)	0.6%	2.2%	17.5%	29.8%	0.4%	0.0%
COC(=O)c1sccc1S(=O)(=O)N(CC(=O)NCc1ccc(F)cc1)c1ccc(Cl)cc1	1.6%	3.2%	?	8.0%	?	/
COc1ccc(-c2cn3nc(N4CCCC(C(=O)Nc5cc(Cl)ccc5OC)C4)sc3n2)cc1 (configuration not stated)	-1.6%	-2.5%	?	9.6%	?	/
Cc1cc(C)cc(N2C(=O)CC(c3ccccc3)CC2=O)c1	-2.8%	1.2%	7.4%	-0.1%	-1.6%	-5.5%
COc1ccc(C2CC(C)=C(C#N)S(=O)(=O)C2C#N)cc1 (configuration not stated)	17.1%	/	-8.7%	-1.8%	-0.6%	-4.8%
O=S1(=O)C=C(Sc2nc3ccccc3s2)c2ccccc21	-1.0%	6.5%	0.651µM*	12.6µM*	0.82µM*	2.67µM*
CC(C)NC(=O)C1(C)CCCN1C(=O)c1ccc2c(c1)C(C)(C)CCC2(C)C (configuration not stated)	/	/	3.66µM*	/	4.61µM*	-1.5%
COc1ccc(NC(=S)N/N=C/c2cccn2Cc2ccccc2F)cc1	-5.2%	5.0%	?	-8.0%	14.3%	2.9%
CCCCN(CC)C(=O)CSc1nc2c(sc3ccccc32)c(=O)n1CCc1ccccc1	4.1%	-0.5%	5.17µM*	1.8%	?	/
Nc1cc(N)nc(SCc2cc(=O)oc3cc4c(cc23)CCC4)n1	-14.1%	4.2%	?	-19.2%	?	26.7µM*
O=C(c1cc(COc2ccc(F)cc2F)on1)N1CC2C[C@@H]3CC1C[C@H](C2)C3	-8.1%	-0.3%	2.59µM*	-9.9%	6.51µM*	2.5%
CCOC(=O)Cn1nc(N2CCN(c3ccc(F)cc3)CC2)ccc1=O	0.0%	2.3%	?	-5.3%	-15.1%	/
Cc1cccc(C(C)C)c1NC(=O)C1CCCN1S(=O)(=O)c1cccc2nsnc12 (configuration not stated)	0.3%	1.2%	14.6µM*	-2.4%	23.1µM*	/
Cc1ccc(OC(C)C(=O)OCC(=O)Nc2sccc2C(N)=O)cc1 (configuration not stated)	-10.0%	-1.0%	-8.8%	30.7%	-24.2%	3.0%
CCOc1ccc(NC(=O)Nc2ccccc2SC)cc1	0.3%	0.0%	23.1µM*	-26.6%	?	-21.3%
COc1ccc(CCNC(=O)c2c[nH]n3c(=O)c(Cc4ccccc4Cl)c(C)nc23)cc1OC	28.2µM*	15.6%	?	7.0%	?	/
COc1cc2nc(Cl)nc(NC3CCN(Cc4ccccc4)CC3)c2cc1OC	/	/	10µM*	/	7.08µM*	/
O=C(CSCC(=O)Nc1nc(-c2ccc3c(c2)OCO3)cs1)Nc1nccs1	-1.3%	/	25.9µM*	4.7%	11.6µM*	-21.1%
SMILES	GCN5L2 inh	TDP1 inh	DT40 TDP1 no CPT	VDR inhibitor	DT40 TDP1 CPT	PLK1 PBD inh
Cc1cccc(N=C2NC(=O)/C(=C/c3cccnc3)S2)c1C	-7.7%	7.1%	-26.9%	5.1%	?	-26.1%
CC(C(=O)C12CC3CC(CC(C3)C1)C2)N1CCOCC1 (configuration not stated)	?	/	?	?	?	21.2µM*
COc1ccc(N2C3=C(CC4=C2CC(C)(C)CC4=O)C(=O)CC(C)(C)C3)cc1	33.7%	3.4%	3.26µM*	-88.8%	4.61µM*	8.44µM*
COc1ccc(N(Cc2cccs2)C(=O)COc2cc(C)c(Cl)c(C)c2)cc1	-17.0%	-12.0%	?	4.0%	?	/
Cc1nn(Cc2c(Cl)cccc2Cl)c(C)c1NC(=O)c1cn(-c2ccccc2)nc1-c1ccccc1	24.0%	-4.0%	4.61µM*	8.5%	6.51µM*	-1.4%
N#CC(C#N)=Cc1cc2ccccc2nc1N1CCOCC1	-5.3%	2.7%	10.3µM*	?	13µM*	-1.2%
CSc1ccc(C(=O)C2CCCN(Cc3cccn3-c3cccnc3)C2)cc1 (configuration not stated)	-12.7%	5.4%	5.17µM*	0.7%	4.61µM*	-7.7%
Cc1ccc2[nH]c3c(c2c1)CN(C(C)C)CC3	1.4%	/	?	10.3%	?	-6.3%
O=C(CCl)N1c2ccccc2Sc2ccc3ccccc3c21	/	/	2.31µM*	/	3.66µM*	?
Cc1cc(C)cc(N/C(N)=N/c2nc(C)cc(C)n2)c1	0.3%	0.0%	?	2.6%	?	-2.8%
Nc1ccccc1Nc1cc(-c2ccccc2)[nH]n1	-3.6%	7.7%	13µM*	11.3%	-56.6%	-5.5%
COc1cc2c(c(OC)c1OC)-c1c(cc3c(c1OC)OCO3)C[C@@H](C)[C@](C)(O)C2	/	/	?	/	9.4%	/
COc1cccc(N2CCN(C(=O)c3cnn(-c4ccccc4Cl)c3C3CCN(C(=O)OC(C)(C)C)CC3)CC2)c1	9.0%	5.3%	20.6µM*	1.2%	?	/
O=C1C2C(C(=O)N1/N=C/c1ccc([N+](=O)[O-])o1)C1C=CC2C12CC2 (configuration not stated)	0.5%	1.9%	23.1µM*	-17.5%	16.4µM*	-15.6%
O=C(Cn1ncc2c([nH]c3ccccc32)c1=O)N1CCN(c2ccccn2)CC1	0.0%	4.0%	-28.2%	-24.8%	?	-20.9%
COCCNC(=O)CCCn1c(SCc2ccccc2C)nc2c(sc3ccccc32)c1=O	4.9%	6.9%	?	10.0%	?	/
O=C(CSc1nc(-c2ccccc2)ns1)N1CCOCC1	-8.5%	5.3%	2.4%	-24.7%	-7.8%	21.2µM*
CC(C)[C@H](/C=C/C[Si](C)(C)C)[C@H](C)C(O)/C=C/CCCOC(=O)C(C)(C)C (some centres not stated)	/	5.6%	/	0.6%	/	/
CCCCn1nnnc1C(c1cc2ccccc2o1)N(CCN(C)C)Cc1ccccc1 (configuration not stated)	/	/	16.4µM*	/	25.9µM*	1.4%
